Results on 60 compounds are retold here after PubChem BioAssay AID463190 (Sanford-Burnham Center for Chemical Genomics, 2010).

Values joined by “and” are separate entries in the source; they are usually repeats but may differ in a detail not shown here. Equal entries are not always repeated. Out of some 330,000 compounds screened, about 7,300 (2.2%) were called active.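 How the source made its calls: active means inhibition of at least 40%; inactive means the rest.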 Shown is part of a subset that was picked to be rich in actives.

The assay is described as follows: growth inhibition of tim10-1 ts yeast – luminescence, uHTS, primary screen (AID 463190).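 Further: mutant grown at 25 °C; 0% = DMSO wells with yeast and 100% = wells holding no yeast.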 As to conditions: S. cerevisiae tim10-1 ts strain growth, BacTiter-Glo, 24 h; at 20 µM; active compounds read high.
As a reminder, the inhibition is the relative decrease from the control value, in per cent. As for `O=C1CSC(=S)N1c1ccc(O)cc1`, the inhibition was -38.8% (inactive). Turning to `Cc1[nH]n(-c2ccc([N+](=O)[O-])cc2)c(=O)c1C=NCCN1CCN(C(=O)c2ccccc2F)CC1`, the inhibition was 42.3% (active).

Consider `Cc1ccc(S/C(=N\S(=O)(=O)c2ccc(Cl)cc2)c2ccccc2)cc1`, for which the inhibition is 41.3% (active).

With `Cc1nc2nc(C)c(CCC(=O)N3CCN(c4ccccc4)CC3)c(C)n2n1`, the inhibition is 1.14% (inactive). Regarding `O=C(NCCN1C(=O)S/C(=C\c2cccnc2)C1=O)c1cccc(OC(F)F)c1`, the inhibition was 40.4% (active). To `O=C(Nc1ccncc1)c1ccccc1[N+](=O)[O-]` belongs 0.557% (inactive); to `O=C(c1cc(COc2cccc(C(F)(F)F)c2)on1)N1CCSCC1`, 26.2% (inactive). To `CCc1noc(C)c1C(=O)Nc1nc2ccc(OC)cc2s1` belongs 26.7% (inactive). For the compound `O=C(c1ccco1)N1CCN(C(=O)c2cc(-c3ccccc3F)no2)CC1`, the inhibition was 26% (inactive). To `O=C(COC(=O)c1ccc(F)cc1)NCCCc1ccccc1` belongs 24.1% (inactive); to `Cc1ccc(S(=O)(=O)Nc2ccc3ncccc3c2)cc1`, 18.6% (inactive); to `O=C(N/N=C\c1cccc(Br)c1)c1ccccc1-n1cccc1`, 57.6% (active). To `COC(=O)C1CCN(C(=O)c2ccc3oc(Cc4ccc(Cl)cc4)nc3c2)CC1` belongs 14.5% (inactive); to `Cc1ccnc(SCCn2c(N(C)Cc3ccccc3)nc3c2c(=O)n(C)c(=O)n3C)n1`, 30% (inactive).

As to `CCOC(=O)c1ccc(NNC(C)=O)c([N+](=O)[O-])c1`, the inhibition is 9.84% (inactive).

Consider `Cc1ccc(SCC2=NNC(=O)C2)cc1`, for which the inhibition is 33.5% (inactive). For the compound `COc1ccc(NCc2nnc(SCc3ccccc3)n2-c2ccc(OC)cc2)cc1`, the inhibition is 49.4% (active). The result for `CC(C)(C)C(=O)/C(C#N)=C/c1ccc(O)cc1` reads 8.78% (inactive); that for `Cc1cc(/C=C(/C#N)C(=O)Nc2ccc(Cl)cc2)c(C)n1-c1cccnc1`, 20.6% (inactive); that for `CCOC(=O)C1CCN(C(=O)c2ccccc2N(C)S(=O)(=O)c2ccccc2)CC1`, 25% (inactive). With `COc1cc(C(=O)NCC(=O)NCCSc2ccc(Br)cc2)cc(OC)c1OC`, the inhibition is 9.46% (inactive).

On to `Cc1nc2ccc(C(=O)N3CCSCC3)cc2s1`, for which the inhibition was 4.92% (inactive). The result for `CCc1ccccc1NC(=O)CCOc1ccccc1` reads 11.8% (inactive). To `CC(C)(C)NC(=O)/C(=C/c1cccnc1)NC(=O)c1ccco1` belongs -15.4% (inactive); to `CC(C)CC(=O)N/C(N)=N/c1nc2ccccc2s1`, 19.6% (inactive); to `CN(C)CCCN(C(=O)c1ccc(S(=O)(=O)N2CCCc3ccccc32)cc1)c1nc2ccc(F)cc2s1`, 52.8% (active). To `O=C(Nc1cccc(F)c1)NC1CCCCCCC1` belongs 45.3% (active); to `COc1ccc(-c2cc(C)nc3nc(N)nn23)cc1`, 10.4% (inactive); to `O=C(Nc1ccccc1)/C(=C\c1ccco1)NC(=O)c1ccco1`, 23.3% (inactive). As to `CN(Cc1c(F)cccc1Cl)S(=O)(=O)c1cccs1`, the inhibition is -0.379% (inactive).

Turning to `COc1ccc(S(=O)(=O)NCCCc2ccccc2)cc1`, the inhibition is 19.3% (inactive). The result for `CC1=C/C(=N\OS(=O)(=O)c2ccccc2)C=CC1=O` reads 76.6% (active); that for `Cn1c2ccccc2n2c(=O)c(=O)n(CC(=O)c3ccc(F)cc3)nc12`, -14.7% (inactive); that for `CC1=C(C(N)=O)C(c2ccc(Br)cc2)n2ncnc2N1` (stereo not given), 10.7% (inactive). To `CCOC(=O)c1cc(-c2ccccc2C)n(Cc2cc(C)no2)n1` belongs 9.65% (inactive); to `O=C(c1ccccc1)N1CCC(CC2CC(c3ccc(Cl)cc3)=NO2)(C(=O)NCC2CCCCC2)CC1` (stereo not given), 41.2% (active); to `COC(=O)c1cc(OCC(=O)NC2CCCc3ccccc32)cc(C(=O)OC)c1` (stereo not given), 11.9% (inactive). The result for `CC(=O)Nc1nc(C)c(Cc2ccccc2)c(=O)[nH]1` reads 13.2% (inactive); that for `Cc1ccc(S(=O)(=O)NCCC(c2ccccc2)c2ccccc2)cc1C(=O)O`, 25.2% (inactive); that for `O=C(c1ccc(F)cc1)n1c(=S)nc2ccccn21`, 26.9% (inactive).

For the compound `CC(C)Cc1nnc(NC(=O)CN2C(=O)NC3(CCCCC3)C2=O)s1`, the inhibition was -6.92% (inactive). The result for `COC(=O)C1(CCSC)NC(c2ccc(OC)cc2OC)C2C(=O)N(c3cccc(C(C)=O)c3)C(=O)C21` (stereo not given) reads 8.92% (inactive). The result for `Cc1ccc(-c2csc(NC(=O)Cn3[nH]c(=O)c4ccccc4c3=O)n2)cc1` reads 31.6% (inactive); that for `O=C(CSc1nccn1-c1cccc(F)c1)NC1CCCC1`, -5.65% (inactive); that for `COc1ccccc1NC(=O)C1=C(C)Nc2nnnn2C1c1cccc(Br)c1` (stereo not given), 42.4% (active). Consider `CCc1cccc2c(C=C(C#N)C#N)cn(CC(=O)N3CCCCC3)c12`, for which the inhibition is 18% (inactive). To `O=c1oc(-c2ccco2)nc2sc3c(c12)CCCCC3` belongs 41.5% (active); to `O=C(O)Cc1csc(-c2cccc(Oc3ccccc3)c2)n1`, 7.9% (inactive) and -6.65% (inactive); to `CN(C(=O)CSc1nnc(C2CC2)n1C)C1CCCc2ccccc21` (stereo not given), -15.4% (inactive). To `O=[N+]([O-])c1ccc(S(=O)(=O)Nc2cccc(-c3ccc(N4CCCC4)nn3)c2)cc1` belongs 11.6% (inactive); to `O=C(Nc1ccc(Cl)cc1)Nc1nnc(/C=C/c2ccccc2)s1`, 5.19% (inactive). The result for `C=CCNc1nc(Nc2ccc(Cl)cc2)nc(OC)n1` reads 43.2% (active); that for `Cn1c(-c2sc3cc(C(F)(F)F)cnc3c2-c2ccccc2)n[nH]c1=S`, 18.5% (inactive); that for `Cc1ccccc1/C=C\c1nc(O)c([N+](=O)[O-])c(=O)[nH]1`, -8.34% (inactive).

In the case of `N/C(=N\OC(=O)CCc1ccccc1)c1cccnc1`, the inhibition was 21.7% (inactive).

`CCn1nc(C(=O)NNS(=O)(=O)c2cc(/C=C/C(=O)O)cc(OC)c2OC)c2ccccc2c1=O`: the inhibition was -3.64% (inactive). To `O=[N+]([O-])c1ccc2c(c1)Nc1nc3ccccc3nc1N2` belongs 60.5% (active); to `Cc1cccc(NC(=S)Nc2ccc3cn[nH]c3c2)c1`, 15.4% (inactive); to `Cc1c(C(=O)O)nnn1-c1nonc1N`, 3.56% (inactive). For `c1ccc(-c2cnc(CN3CCN(c4ccccc4)CC3)o2)cc1`, the inhibition was 2.4% (inactive).
